The values below come from PubChem BioAssay (NCATS).

SMILES strings stand for the structures. Several values for one entry are separate records, joined by “and”; a condition that tells them apart may be missing. Identical values can stand only once. Records with an inconclusive call do not appear. Values without a mark were called inactive. Activity calls are given as the source filed them. The call rests on the fitted dose curve; in most records, active means well fitted cell-killing curve with a large enough effect; inconclusive means small, poorly fitted or top-dose-only effect, or effect the other way; inactive means flat fitted curve, though single readings scatter.
On the % scale 0 is the no-effect control and ±100 the full control effect; potency means the concentration at half of the fitted maximal effect.

A short description of the experiment: qHTS assay for cell viability of HEK293 cells (AID 743288). Further: nearly all actives have a fitted effect of over 50% in size. To be noted: ATP luminescence (CellTiter-Glo), 18 h; max response: active compounds read low. The text has this: National Center for Advancing Translational Sciences [NCATS]
NIH Chemical Genomics Center [NCGC]
U.S. Environmental Protection Agency [EPA]
National Institutes of Environmental Health Sciences [NIEHS]
National Toxicology Program [NTP]
U.S. Food and Drug Administration [FDA]
The CellTiter-Glo Luminescent Cell Viability Assay (Promega, Madison, WI) is a homogeneous method to determine the number of viable cells in culture based on quantitation of the ATP present, which signals the presence of metabolically active cells. This cell viability assay was used to screen environmental chemicals in the Hek293 cell line.
Tox21 Assay Protocol Summary:
Cell viability after compound treatment was measured using a luciferase-coupled ATP quantitation assay (CellTiter-Glo viability assay, Promega, Madison, WI) in parental HEK293 cells. Total intracellular ATP content corresponds to the number of metabolically competent cells after compound treatment. The cells were dispensed at 2,000 cells/5 uL/well in 1,536-well white/solid bottom assay plates using a Flying Reagent Dispenser (Aurora Discovery, San Diego, CA). The cells were incubated a minimum of 5 h at 37 C, followed by the addition of 23 nL of compounds dissolved in DMSO, positive controls or DMSO only using a pintool work station (Kalypsys, San Diego, CA). The assay plates were incubated for 18 h at 37 C, followed by the addition of 5 uL/well of CellTiter-Glo reagent. After 30 min incubation at room temperature, the luminescence intensity of the plates was measured using a ViewLux plate reader (PerkinElmer, Shelton, CT).
(qHTS replaces the single test concentration by a dilution series.)
As to `COC(=O)c1cccc(C)c1S(=O)(=O)NC(=O)Nc1nc(OCC(F)(F)F)nc(N(C)C)n1`, the max response was -5.64%.
Still for that read-out and setting: to `O=C1CCC(C2CCCCC2)CC1` belongs -5.89%.
For `Cc1cc(Cc2cc(C)cc(C(C)(C)C)c2O)c(O)c(C(C)(C)C)c1`, the Potency is 50.1 µM (active).
With `O=C(O)c1ccc2c(c1)C(=O)OC2=O`, the max response is -7.11%.
As to `O=C(OCC1CCC2OC2C1)C1CCC2OC2C1` (stereo not given), the max response is -11.2%.
As for `CC(=O)N(CCN(C(C)=O)C(C)=O)C(C)=O`, the max response is -0.359%.
In the case of `C=CC(=O)OCC(C)OCC(C)OCC(C)OC(=O)C=C` (stereo not given), the max response was -1.74%.
Take `Cn1c(=O)[nH]c(=O)n(C2CCC(O)CC2)c1=O` (stereo not given): the max response is -0.781%.
As to `C#CCOC(=O)[C@@H](C)Oc1ccc(Oc2ncc(Cl)cc2F)cc1`, the max response was -6.8%.
Consider `CCNc1nc(N)nc(Cl)n1`, for which the max response is -4.19% and 3.18%.
As for `CC(C)Nc1nc(N)nc(Cl)n1`, the max response is -6.34% and -4.35%.
For `CCOC(=O)C(C)Oc1ccc(Oc2nc3ccc(Cl)cc3o2)cc1` (stereo not given), the max response was 2.68%.
For the compound `CCC(=O)C1C(=O)CC(C(=O)O)CC1=O` (stereo not given), the max response was 6.24%.
`O=S(=O)(O)c1cc(S(=O)(=O)O)c2c(N=Nc3ccccc3)c(O)ccc2c1`: the max response is -12.7%.
Regarding `CCCCCCCCCCCCCCCCCCN`, the max response is 4.92%.
`COc1cc(Cl)c(OC)cc1N`: the max response was -8.15%.
As to `CNc1nc(=O)n(C2CCCCC2)c(=O)n1C`, the max response is -6.85%.
`C1CCC2(CCCCO2)OC1`: the max response is 3.07%.
With `CCCCCCC(O)CCCCCCCCCCC(=O)O` (stereo not given), the max response is -10.3%.
Regarding `O=c1n(CCO)c(=O)n(CCO)c(=O)n1CCO`, the max response is -6.36%.
Same read-out and setting: to `CCNc1nc(NC(C)CC)nc(OC)n1` (stereo not given) belongs -2.08%; to `Cc1ccc(S(=O)(=O)N=C=O)cc1`, -6.04%.
Consider `CCOc1ccc(NC(=O)OC(C)C)cc1OCC`, for which the max response is -5.68%.
As for `CCCCCCCC/C=C\CCCCCCCCO`, the max response is -11.8%.
Same read-out and setting: to `Brc1ccc(Oc2ccc(Br)cc2)cc1` belongs -10%.
Consider `CCCCC(CC)COC(=O)/C=C\C(=O)OCC(CC)CCCC` (stereo not given), for which the max response is -2.82%.
As for `CCC(C)(C)C1CCC(O)CC1` (stereo not given), the max response is -3.71%.
Same read-out and setting: to `CC(=O)CC(=O)Nc1ccc(C)cc1C` belongs -7.21%; to `O=C(c1ccc(Cl)cc1)c1ccc(Cl)cc1`, -7.2%.
`CCCCCc1ccc(N)cc1`: the max response is -6.55%.
For `CCOCCOCCOCCO`, the max response is -2.83%.
In the case of `Oc1ccc(C(c2ccc(O)cc2)C(Cl)(Cl)Cl)cc1`, the max response was -13.2%.
Consider `C=Cc1ccc(P(c2ccccc2)c2ccccc2)cc1`, for which the max response is -7.87%.
As to `CC(C)(C)C1CCC(O)CC1` (stereo not given), the max response is 1.92%.
Turning to `CCCCCCCC(=O)OC`, the max response was -6.4%.
On the same count and under the same terms, to `Cc1c(Cl)cccc1Cl` belongs -7.06%.
For `CC/C(=C(\c1ccc(O)cc1)c1ccc(OCCN(C)C)cc1)c1ccccc1`, the Potency was 25.1 µM (active).
Take `Nc1ccc(N)c2c1C(=O)c1c(N)ccc(N)c1C2=O`: the max response is -28.2%.
On to `Cc1ccc(Cl)cc1Cl`, for which the max response was -8.46%.
With `Cc1ccc(N=Nc2c(O)ccc3ccccc23)c(C)c1`, the max response is -21.3%.
